# Source: PubChem BioAssay AID493078 (National Center for Advancing Translational Sciences (NCATS), 2011)
# The list shows a part of the results. Entries that show only a call come without a potency. Results filed as inconclusive are left out. Active and inactive are the calls of the source. Calls follow the shape of the dose curve; as a rule, active = well fitted activation curve with a large enough effect; inconclusive = small, poorly fitted or top-dose-only effect; inactive = flat fitted curve, though single readings scatter. Where a SMILES comes first, the peptide text is derived from it. The star is where a group is joined. OPac = O=C(CO*)c1ccccc1; Bz = O=C(c1ccccc1)*
# Biological target: Thyrotropin-releasing hormone receptor (Homo sapiens) (UniProt P34981)
# Assay: qHTS for Small Molecule Agonists and Allosteric Enhancers of Human TRH Receptor: Confirmation Screen for Agonists; also: nearly all actives have a fitted effect of over 75% in size
# Details: TRHR-expressing cells, agonist activation read-out; series mostly up to 46.1 µM
# Excerpt: NIH Chemical Genomics Center [NCGC]
# NIH Molecular Libraries Probe Centers Network [MLPCN]
# Assay Submitter (PI): Marvin Gershengorn
# This project aims to identify small drug-like molecules that activate (agonists) the thyrotropin releasing hormone (TRH) receptor (TRHR) or enhance its TRH-stimulated activity (allosteric enhancers). TRHR, a drug-accessible cell surface receptor expressed in specific brain regions, and its ligand TRH have been implicated in several central nervous system disorders, including depression and anxiety. Small molecule TRHR agonists or allosteric enhancers that are metabolically stable and able to cross the blood-brain barrier might serve as probes to elucidate the roles of brain TRH receptors in animal models, and might be valuable as lead compounds for the development of drugs to treat patients with central nervous system disorders.
# Upon TRHR-Gq activation in TRHR cells, intracellular calcium is released from stores in the endoplasmic reticulum.
# For the HTS assay freshly prepared cells are plated at a density of 2000/well in 3 ul of complete DMEM medium containing 10% serum in 1536-well plates and cultured over night at 37 C in a humidified incubator with 5% CO2. The next day, 2 ul of a no wash calcium dye (ABD Bioquest) was added to the cells and plates were incubated at room temperature for 1 hour. For the assay, assay plates were loaded into the FDSS kinetic plate reader. A 10 cycle (1 second/cycle) baseline measurement is taken and then the FDSS online 1536 pintool delivers 23 nl of compound library (as well as TRH controls) to the plate. The plate is measured for kinetically at 1 cycle/sec for 180 seconds and is considered to be the agonist portion of the assay (eg, compounds which activate a positive calcium response during this portion are flagged as potential agonists). Following the 180 second read, 1 ul of either an EC20 (positive modulation assay) is delivered by an onboard pipette head. Measurements are taken kinetically for an additional 180 seconds.
# TRHR FDSS Screening Protocol
# 1. Reagent, 3 uL 2000 cells/well 1536 TC treated Black plate in media containing 10% FCS
# 2. Time, 18 hours, 33.5C 5% CO2 (cells grown at 37C)
# 3. Reagent, 2 uL ABD fluo-8 Ca dye
# 4. Time, 30 min-1.5hrs hours, Room temp (6 plates/batch)
# 5. Detector, EX 480/EM 530C, FDSS 10 cycles baseline (1sec/cycle)
# 6. Compound, 23 nL of stock solution from library
# 7. Detector, EX 480/EM 530C, FDSS 230 cycles (1sec/cycle) Agonist mode
# 8. Compound, 1 ul EC20 of TRH made up in HEPES HBSS, 10 nM final
# 9. Detector, EX 480/EM 530C, FDSS 100 cycles (1sec/cycle) Potentiator mode
# Potency is read from the fitted curve at half-maximal effect.
# Sequence of Thyrotropin-releasing hormone receptor (Homo sapiens) (P34981 whole entry, looked up): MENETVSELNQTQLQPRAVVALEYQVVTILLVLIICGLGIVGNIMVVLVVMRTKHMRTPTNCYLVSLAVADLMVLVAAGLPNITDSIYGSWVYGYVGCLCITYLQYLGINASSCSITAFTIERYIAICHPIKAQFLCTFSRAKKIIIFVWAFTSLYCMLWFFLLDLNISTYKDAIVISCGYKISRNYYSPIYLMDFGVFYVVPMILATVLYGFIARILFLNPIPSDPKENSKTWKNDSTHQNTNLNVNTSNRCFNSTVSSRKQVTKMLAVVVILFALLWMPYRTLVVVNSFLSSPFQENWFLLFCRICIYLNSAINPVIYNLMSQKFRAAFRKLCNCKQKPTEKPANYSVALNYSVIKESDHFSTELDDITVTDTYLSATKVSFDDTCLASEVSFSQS
row,SMILES,Potency
1,CC1=C(C)CC(C(=O)NC(C)CCc2ccccc2)C(C(=O)O)C1 (stereo not given),inactive
2,Cc1csc(CN(C)C(=O)CC2C(=O)NCCN2CC(C)(C)C)n1 (stereo not given),inactive
3,COc1ccc(CCn2ccc(O)c(Cc3ccc(Cl)cc3Cl)c2=O)cc1OC,inactive
4,CC1(C)Cc2c(cnn2-c2cccc(F)c2)C(NC(=O)c2cc[n+]([O-])cc2)C1 (stereo not given),inactive
5,CC(C)c1nnc(NC(=O)CCC(=O)N2CCN(c3cccc(Cl)c3)CC2)s1,inactive
6,NS(=O)(=O)c1cccc(NC(=O)CSc2nc3ccccc3n2-c2ccccc2)c1,inactive
7,COc1ccc(Cl)cc1NC(=O)CN(C)Cc1ccc(OC)c(OC)c1,inactive
8,COc1cc(C2C3=C(CCCC3=O)OC3=C2C(=O)CCC3)ccc1OCC(=O)Nc1ccccc1,inactive
9,N#Cc1ccc(Oc2cc(C(F)(F)F)nc(-c3ccccn3)n2)cc1,inactive
10,Cc1ccc(Cl)c(OCC(=O)N2CCc3ccccc3C2)c1,inactive
11,COc1ccc(OCc2n[nH]c(=S)n2N)cc1,inactive
12,Cc1c(/C=N\NC(=O)c2cc3ccccc3o2)c2ccccc2n1C,inactive
13,Cn1cccc1C1(C(F)(F)F)NCCNC1=O (stereo not given),inactive
14,CC(=O)N1CCN(CC(=O)Nc2ccc(C)c(F)c2)CC1,inactive
15,CSc1nnnn1-c1c(C)cc(C)cc1C,inactive
16,Cc1nn(Cc2ccccc2)c(C)c1C(=O)N1CCN(CC(=O)Nc2ccccc2Cl)CC1,inactive
17,O=C(/C=C/c1ccc(N2CCOCC2)cc1)c1ccccc1,20.6 µM (active)
18,Cc1cccn2c(=O)c3cc(C(=O)NC4CCCCC4)sc3nc12,inactive
19,c1cnc(N2CCN(c3ccc4ccccc4n3)CC2)nc1,inactive
20,C/C(=N/OC(=O)c1ccc(Br)cc1)c1ccc(C)cc1,inactive

row,SMILES,Potency
1,NC(N)=Nc1nc(-c2ccccc2)c2cc(Cl)ccc2n1,inactive
2,CCOc1cc(CN2CCCC(CO)(Cc3ccc(F)cc3F)C2)ccc1OC (stereo not given),inactive
3,CCOC(=O)C1=C(O)/C(=C/c2cc(C)n(-c3ccccc3)c2C)N=C1C,inactive
4,CC(=O)n1c(C=Nc2ccccc2)c(O)c2ccccc21,20.6 µM (active)
5,CN(C(=O)CSc1nnc(Nc2ccccc2)s1)C1CCS(=O)(=O)C1 (stereo not given),inactive
6,O=C(CN1C(=O)c2cccc3cccc1c23)Nc1ccccc1,inactive
7,O=c1[nH]c2cccnc2n(CCNc2ncc(C(F)(F)F)cc2Cl)c1=O,inactive
8,O=c1o[nH]c(-c2ccccc2)c1N=Nc1c(F)cccc1Cl,inactive
9,O=C(Nc1ccccc1)c1cccnc1Nc1ccccc1,inactive
10,Cc1cc(S(=O)(=O)c2cc3ccc(O)c(C)c3oc2=O)ccc1F,20.6 µM (active)
11,CCc1nnc(NC(=O)[C@@H](NC(=O)c2cccc(C)c2)C(C)C)s1,inactive
12,CC(=O)c1cc(NC(=O)c2ccccc2)c(=O)oc1/C=C/N(C)C,20.6 µM (active)
13,COC(=O)c1cc(N2CCNCC2)nc2ccccc12,inactive
14,Cc1ccc(-c2cn(S(=O)(=O)c3cccc([N+](=O)[O-])c3)nc2N)cc1,inactive
15,CCc1ccccc1NC(=O)/C(=C/c1ccccc1)c1ccccc1,inactive
16,O=C1C(=O)N(CCCO)C(c2ccccc2)/C1=C(\O)c1ccc(Br)cc1 (stereo not given),inactive
17,C/C(=C\c1ccco1)CN1CCC(N2CCC(C(=O)N3CCOCC3)CC2)CC1,inactive
18,Cc1cc(C(=O)CCl)c(C)n1CC1COc2ccccc2O1 (stereo not given),inactive
19,CCOc1ncccc1C(=O)OCC(=O)N1c2ccccc2CC1C (stereo not given),inactive
20,O=C(CNC(=O)c1ccccc1)NCC(=O)OCC(=O)c1ccccc1 (Bz-Gly-Gly-OPac),inactive
